From PubChem BioAssay
KDM4E inh: blocks human JMJD2E demethylase activity | B2RXH2 | JMJD2E catalytic domain, FDH-coupled NADH fluorescence (FDH is formaldehyde dehydrogenase) | AID 2147 | Potency, µM (titrated, usually from 57.1 µM), inactives show at the top dose activity change, negative = inhibition, most hits filed as inhibitors | 230,000 tested, 1.6% active;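 also: potency is read from the fitted curve at half-maximal effect; 0% = wells with enzyme and -100% = buffer wells without enzyme; nearly all actives have a fitted effect of over 50% in size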
GoLoco inh red: inhibitors of human Gai1-RGS12 GoLoco interaction (red fluorophore); Gai1:RGS12 GoLoco peptide FP, rhodamine, 10 min; Potency, µM (titrated, usually from 61.6 µM), for inactives: at the highest dose activity, negative = inhibition, most hits filed as inhibitors; 230,000 tested, 0.44% active; AID 880; active = well fitted inhibition curve with a large enough effect, not every such curve was filed as active; inactive = no such curve, though single readings can be large or run the other way; also: potency is read from the fitted curve at half-maximal effect; nearly all actives have a fitted effect of over 30% in size
Coupling enz: inhibits coupling enzyme system, counter-screen for aldolase hits; coupling enzyme system counterscreen, AmpLite Red fluorescence; activity change, negative = inhibition, % at 58.2 µM, hits read low; 290,000 tested, 0.67% active; in the data active = activity change below about -30%
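Activity here indicates interference with the coupling reaction, not aldolase inhibition. Compounds at 57.5 uM final met coupling enzymes for 10 min at RT; substrate and AmpLite Red detection followed, with a 525/598 nm fluorescence read after 20 min.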
NPSR antagonist: antagonists of human neuropeptide S receptor cAMP signaling; 220,000 tested, 1% active; Q6W5P4; CHO-NPSR cells, cAMP TR-FRET, antagonist mode; AID 1461; Potency, µM (top dose mostly 38.3 µM), for the others: at the top dose activity change, negative = inhibition, hits mostly inhibitors; active = well fitted curve in the direction sought with a large enough effect; inconclusive = small, poorly fitted or top-dose-only effect, or another doubt; inactive = no such curve, though single readings can be large; an effect the other way counts as inactive or inconclusive; also: potency is read from the fitted curve at half-maximal effect; nearly all actives have a fitted effect of over 50% in size
ALDH1A1 inh: ALDH1A1 (human) enzyme inhibition | Purified ALDH1A1, NADH fluorescence, propionaldehyde substrate | Potency, µM (doses to about 75.3 µM), for inactives: top-dose activity, negative = inhibition, actives largely listed as inhibitors | 220,000 tested, 7.3% active;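 also: potency is read from the fitted curve at half-maximal effect; plate controls were no enzyme wells and a reference inhibitor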
Target sequence (P00352 whole entry, looked up): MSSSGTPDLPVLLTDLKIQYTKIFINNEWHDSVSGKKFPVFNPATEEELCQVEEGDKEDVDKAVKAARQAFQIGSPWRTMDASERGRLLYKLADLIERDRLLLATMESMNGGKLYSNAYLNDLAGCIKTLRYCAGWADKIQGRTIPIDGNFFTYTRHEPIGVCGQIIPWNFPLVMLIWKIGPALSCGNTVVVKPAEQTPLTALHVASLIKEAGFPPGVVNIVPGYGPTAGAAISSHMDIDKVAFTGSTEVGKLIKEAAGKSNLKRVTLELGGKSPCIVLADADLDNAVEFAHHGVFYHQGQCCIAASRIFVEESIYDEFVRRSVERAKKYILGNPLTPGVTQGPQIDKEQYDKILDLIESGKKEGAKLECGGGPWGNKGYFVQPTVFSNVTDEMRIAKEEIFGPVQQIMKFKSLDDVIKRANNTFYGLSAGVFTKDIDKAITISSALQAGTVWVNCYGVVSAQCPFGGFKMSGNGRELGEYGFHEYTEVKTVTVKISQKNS
Sfp inh: inhibitors of Bacillus subtilis Sfp phosphopantetheinyl transferase; Q9F4F7; Biochemical Sfp PPTase activity, qHTS; Potency, µM, for inactives: largest response in the series, negative = inhibition, actives largely listed as inhibitors; 310,000 tested, 3.5% active; AID 1490; active = well fitted curve in the direction sought with a large enough effect; inconclusive = small, poorly fitted or top-dose-only effect, or another doubt; inactive = no such curve, though single readings can be large; an effect the other way counts as inactive or inconclusive;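 also: the enzyme is Sfp with the accession as filed and its product quenches rhodamine fluorescence; potency is read from the fitted curve at half-maximal effect; 0% = enzyme reaction without inhibitor and -100% = no enzyme wells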
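Reaction rates are the 30-min fluorescence difference (ex 525, em 598 nm) in wells containing 15 nM Sfp, 5 uM rhodamine-CoA and 12.5 uM BHQ-2-YbbR at pH 7.6 with 10 mM MgCl2.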
Starred values were filed as active, the others as inactive; ? = inconclusive; nt = no result given; [ ] = remark or other dose. Most compounds without a hit are left out; they make up all but 8.5% or so of the library. Unless noted, calls follow the shape of the dose curve; as a rule, active = well fitted inhibition curve with a large enough effect (not every such curve was filed as active); inconclusive = small, poorly fitted or top-dose-only effect, or another doubt; inactive = no such curve, though single readings can be large or run the other way. Unless noted, % is scaled to controls: 0 for no effect and ±100 for the full control effect.

SMILES | KDM4E inh | GoLoco inh red | Coupling enz | NPSR antagonist | ALDH1A1 inh | Sfp inh
C[N+](C)(C)CCCCCC(=O)/C=N/O | -22.1% | 2.51µM* | 0.2 | 15.7% | 5.4% | 0.2%
CCCC(C)c1nnc(NC(=O)CCS(=O)(=O)Cc2ccccc2)s1 (configuration not stated) | nt | nt | 3.5 | nt | nt | 50.1µM*
COc1ccc(N/C(=C(/C(Cl)=C(Cl)Cl)[N+](=O)[O-])n2nnc3ccccc32)cc1OC | ? | 15.2% | -29.1 | -12.0%[46.1 µM] | ? | 20µM*
CCN1CCN(c2ncnc3c2cnn3-c2ccc(Cl)cc2)CC1 | ? | -0.9% | 6.0 | -23.8% | nt | 9.7%
CCC(C)N1CC(=O)N2C(c3ccc(OC)cc3OC)c3[nH]c4ccccc4c3C[C@H]2C1=O (some centres not stated) | nt | nt | -2.7 | nt | nt | 8.3%
COc1ccccc1NC(=O)CSc1ccc(-c2ccco2)nn1 | nt | nt | nt | nt | nt | 44.7µM*
COC/C=C/C1=CC2=CC(=O)C(C)(OC(=O)c3ccco3)C(=O)C2=CO1 (configuration not stated) | ? | 26.6% | 2.3 | 7.8% | ? | 56.2µM*
COc1ccc2c(C)cc(SCC(=O)Nc3cc(C(N)=O)cc(C(N)=O)c3)nc2c1 | ? | 47.6% | 3.4 | 35.5% | ? | 44.7µM*
COc1ccc2nc(NC(=O)CSc3ccccc3)sc2c1 | -14.2% | 184.8% | 3.2 | -15.2%[46.1 µM] | 28.2µM* | ?
O=C(CS(=O)(=O)c1c[nH]c2ccccc12)N1CCCCCC1 | -0.3% | -3.9% | 0.1 | -0.5% | ? | 10.2%
CCc1nnc(NC(=O)CSc2nc3cc(OC)c(OC)cc3cc2C)s1 | -4.7% | 15.9% | -0.1 | -1.5% | -2.0% | 7.2%
CC1=C(C#N)c2nc(N)c(C#N)c(C)c2/C1=C\c1ccc(C)cc1 | ? | 87.5% | nt | -15.0%[46.1 µM] | ? | 35.5µM*
CSCCCNC(=S)N(C)CC(=O)Nc1ccc(C)cc1 | 5.2% | 1.8% | -3.3 | 20.9% | -12.3% | -7.7%
c1ccc2c(c1)OCC(c1nnc3sc(-c4cnccn4)nn13)O2 (configuration not stated) | -3.9% | 25.0% | -3.8 | -19.0%[46.1 µM] | 8.91µM* | 20µM*
CCOC(=O)C1CCN(S(=O)(=O)c2c(C)[nH]c(C)c2C(=O)N2CCCCC2)CC1 | nt | nt | 0.3 | nt | nt | 17.5%
COc1cc(/C=C2\SC(=O)N(c3ccccc3Cl)C2=O)cc([N+](=O)[O-])c1O | -13.5% | -3.3% | -2.3 | ? | 0.159µM* | -22.1%
COc1cc2nc(SCc3ccc(Cl)cc3Cl)n(Cc3cccs3)c(=N)c2cc1OC | ? | 4.9% | -2.6 | -23.9%[46.1 µM] | -1.3% | 5.0%
COC(CN1C(=O)C(O)=C(C(C)=O)C1c1ccccn1)OC (configuration not stated) | ? | 5.4% | -7.3 | -8.3%[46.1 µM] | 4.8% | 79.4µM*
CC(C)C(NC(=O)c1ccco1)C(=O)NCc1ccc(C(=O)O)cc1 (configuration not stated) | nt | nt | 0.1 | nt | nt | 8.2%
Cc1ccc(C2(c3noc(CN(C)Cc4cccnc4)n3)CCCC2)cc1 | -1.0% | 7.7% | -0.2 | 28.3% | ? | -16.2%
Cc1ccc(NC(=O)NN2CCN(C)CC2)cc1C | nt | nt | 1.8 | nt | nt | 9.6%
O=C(Nc1ccc(NC(=O)c2cc([N+](=O)[O-])ccc2N2CCOCC2)cc1)c1cccs1 | -0.6% | 0.0% | 3.9 | -2.9% | ? | -2.4%
COc1ccccc1Nc1ncc(C(=O)N2CCC(C(N)=O)CC2)c2ccccc12 | -0.8% | 3.8% | -34.2* | -3.3%[46.1 µM] | 11.7% | -2.6%
N=C1C2=C3Sc4ccccc4N3CCCC2=NN1c1cccc(S(=O)(=O)O)c1 | ? | 4.1% | 2.0 | -24.6% | nt | 89.1µM*
CCCC(=O)Nc1ccc(-c2csc(N/N=C\c3ccncc3)n2)cc1 | ? | -6.8% | -2.6 | -27.8% | nt | 25.1µM*
Cc1ccc2oc(C(=O)Nc3ccc(S(=O)(=O)Nc4ncccn4)cc3)c(C)c2c1 | nt | nt | 1.5 | nt | nt | 12.6%
